Measurements: PubChem BioAssay (NCI)
Compounds without any hit were thinned out: in the full panel of roughly 83,000, 20% have a hit.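 Plates (96-well) were seeded with cells, treated with compound at one concentration, and incubated for 48 hours before percent growth was determined.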 Values without a mark were called inactive. Activity calls are given as the source filed them. The calls were made as follows: active = growth percent below 10; inactive = the rest.

What was measured:
Assay in all cases: NCI-60 one-dose screen, 48 h (100 = growth as untreated, 0 = no growth, -100 = all killed)
Conditions in all cases: 10 µM unless noted
SK-MEL-2 melanoma = system: SK-MEL-2 melanoma
EKVX NSCLC = system: EKVX NSCLC
SN12C renal = system: SN12C renal
UO-31 renal = system: UO-31 renal
TK-10 renal = system: TK-10 renal
ACHN renal = system: ACHN renal
CAKI-1 renal = system: CAKI-1 renal
A498 renal = system: A498 renal
CCRF-CEM leukemia = system: CCRF-CEM leukemia
MOLT-4 leukemia = system: MOLT-4 leukemia

Row | SMILES | growth (SK-MEL-2 melanoma) | growth (EKVX NSCLC) | growth (SN12C renal) | growth (UO-31 renal) | growth (TK-10 renal) | growth (ACHN renal) | growth (CAKI-1 renal) | growth (A498 renal) | growth (CCRF-CEM leukemia) | growth (MOLT-4 leukemia)
1 | Cn1c(=O)c2[nH]c(CCCCC(=O)O)nc2n(C)c1=O | 111% | 131% | 104% | 105% | 98.4% | 103% | 106% | 113% | 75.6% | 102%
2 | Cc1ccc(S(N)(=O)=O)cc1Cl | 103% | 125% | 106% | 94.5% | 107% | 107% | 101% | 106% | 102% | 96.6%
3 | NC(=O)c1cc2c3ccccc3ccn2c1-c1ccccc1 | -7.59% (active) | 14.5% | 28.5% | 32.2% | 47.7% | 23.6% | -9.87% (active) | 34.4% | 2.84% (active) | 7.02% (active)
4 | CCOc1ccc(C(=O)O)cc1 | 109% | 99.6% | 113% | 102% | 99.6% | 109% | 97.9% | 84.7% | 105% | 116%
5 | OCCc1ccc(Cl)cc1 | 99.3% | 97.9% | 94.9% | 90.5% | 94.7% | 105% | 92.7% | 106% | 96.9% | 109%
6 | COc1ccc(Br)c2c1C(=O)CC2 | 96% | 106% | 91.8% | 85.4% | 147% | 114% | 110% | 169% | 93.1% | 142%
7 | CC(C)(CC(=O)O)CC(=O)O | 107% | 97.4% | 97.2% | 94% | 96.5% | 104% | 97.7% | 93.7% | 105% | 100%
8 | CC(=O)NNC(=S)N/C=C/c1c(C)ccc([N+](=O)[O-])c1[N+](=O)[O-] | 92.3% | 99.3% | 96.2% | 92% | 118% | 98.1% | 98.8% | 105% | 99.9% | 95.5%
9 | N#Cc1ccc(OC(=O)Nc2cc(Cl)cc(Cl)c2)cc1 | -42.5% [100 µM] (active) | -2.41% [100 µM] (active) | -14% [100 µM] (active) | 5.42% [100 µM] (active) | -4.01% [100 µM] (active) | 0.368% [100 µM] (active) | -27.5% [100 µM] (active) | -19.7% [100 µM] (active) | 2.17% [100 µM] (active) | -14.4% [100 µM] (active)
10 | CCN(CC)CCOC(=O)Nc1c(C(C)C)cccc1C(C)C | 124% | 106% | 105% | 83.1% | 105% | 105% | 88.9% | 118% | 98.4% | 105%
11 | c1cc(CNCCNCc2ccncc2)ccn1 | 104% | 99.6% | 98.5% | 83.7% | 105% | 109% | 91.3% | 116% | 89.5% | 84.1%
12 | OC1Cc2ccccc2C1 | 107% | 99.9% | 104% | 97.5% | 95.9% | 98.3% | 103% | 82.9% | 98.1% | 98.9%
13 | Cc1c(Cl)cccc1N=C=S | 99.5% | 89.1% | 99.9% | 81.1% | 106% | 99.3% | 88.8% | 117% | 94.6% | 109%
14 | Nc1cc(F)ccc1[N+](=O)[O-] | 114% | 100% | 98.6% | 94.2% | 104% | 104% | 92.2% | 102% | 110% | 109%
15 | S=c1nc2[nH]c3ccccc3c2n[nH]1 | 5.51% (active) | 66.4% | 92.2% | 88.6% | 122% | 97.2% | 88.9% | 95.7% | 91.3% | 104%
16 | Cn1c2ccccc2c2nnc(NCCCCO)nc21 | 108% | 76.3% | 94.3% | 68.4% | 123% | 87.2% | 66.4% | 105% | 107% | 97.7%
17 | O=C1C=C(c2ccccc2)C(O)(c2ccccc2)C1 (stereo not given) | 103% | 89.8% | 99.7% | 83.5% | 99.6% | 96% | 89.9% | 105% | 100% | 95.4%
18 | CS(=O)CC(=N\O)/C(CS(C)=O)=N\O (stereo not given) | 102% | 99.1% | 97.6% | 85.3% | 106% | 107% | 91.2% | 111% | 101% | 105%
19 | OCCNc1ccccc1 | 103% | 111% | 108% | 90.9% | 101% | 108% | 96.7% | 99.1% | 105% | 101%
20 | NCCCN1CCCC1=O | 117% | 122% | 97.5% | 95.7% | 100% | 113% | 109% | 103% | 114% | 97.1%
21 | CC1(C)C2CCC1(C)C1(C2)OCCS1 (stereo not given) | 104% | 87.4% | 87.6% | 90.1% | 97.9% | 102% | 87.2% | 113% | 110% | 99.6%
22 | O=C(O)c1ccccc1Cc1ccc2c(c1)CCCC2 | 113% | 119% | 102% | 73.1% | 103% | 104% | 98.5% | 107% | 106% | 97.9%
23 | CC1CC2C3CCC4=CC(=O)CCC4(C)C3CCC2(C)C1(O)C(=O)CO (stereo not given) | 99.2% | 99.4% | 102% | 92.2% | 117% | 124% | 94.9% | 73% | 90.6% | 71.9%
24 | CCOC(=O)c1cc(C)[nH]c(=O)c1C#N | 104% | 86.8% | 102% | 105% | 101% | 101% | 56.9% | 108% | 81.9% | 72.1%
25 | Nc1cc2c(cc1Cl)C(=O)c1ccccc1C2=O | 111% | 42.5% | 34% | -15% (active) | 33.8% | 3.29% (active) | 41.5% | 103% | 80.5% | 85.8%
26 | CC1=CC(=Nc2ccc(N(C)C)cc2)C=C(C)C1=O | 110% | 93% | 97.3% | 62.3% | 133% | 77.3% | 91.2% | 76.8% | 76.1% | 87.6%
27 | Oc1ccc2ccccc2c1CN1CCOCC1 | 103% | 113% | 107% | 74.6% | 123% | 103% | 94.6% | 112% | 95.3% | 99.6%
28 | Nc1cc(N)ncn1 | 113% | 102% | 97.1% | 94% | 102% | 102% | 102% | 93.8% | 99.2% | 93.5%
29 | CCCCn1cnc2c(=O)[nH]cnc21 | 107% | 97.9% | 105% | 94.7% | 109% | 89.7% | 98.4% | 108% | 96.7% | 96.2%
30 | CCC(C)c1c(N)n(S(=O)(=O)c2ccc(C)cc2)oc1=O (stereo not given) | 107% | 121% | 106% | 89.5% | 101% | 99.9% | 96.5% | 113% | 112% | 109%
